Data on six molecules can be found in ChEMBL document CHEMBL1961873, “Compounds: GSK PKIS; Assays: Nanosyn kinase panel” (2012).

For assay [1], the target named is Mitogen-activated protein kinase 3 (Homo sapiens) (UniProt P27361). The note with it: at 1 µM.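 Further: values are mean percent inhibition of MAPK3.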
Assay [2] concerns the target SRSF protein kinase 3 (Homo sapiens) (UniProt Q9UPE1). To be noted: at 0.1 µM.
The target is the same in assay [3]. To be noted: at 1 µM.
The target of assay [4] is Mitogen-activated protein kinase 14 (Homo sapiens) (UniProt Q16539). To be noted: at 0.1 µM.
Mitogen-activated protein kinase 14 (Homo sapiens), sequence (Q16539 whole entry): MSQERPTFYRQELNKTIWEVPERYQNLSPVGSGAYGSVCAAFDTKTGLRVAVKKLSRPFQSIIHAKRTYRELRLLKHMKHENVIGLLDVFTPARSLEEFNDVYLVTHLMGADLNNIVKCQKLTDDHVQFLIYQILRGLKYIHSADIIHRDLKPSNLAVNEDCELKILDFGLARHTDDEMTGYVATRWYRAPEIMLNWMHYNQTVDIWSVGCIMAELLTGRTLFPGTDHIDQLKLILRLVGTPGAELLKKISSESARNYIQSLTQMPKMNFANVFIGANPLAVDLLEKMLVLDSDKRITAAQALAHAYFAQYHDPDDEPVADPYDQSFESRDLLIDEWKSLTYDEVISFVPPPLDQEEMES
The target is the same in assay [5]. The note with it: at 1 µM.
For assay [6], the target named is Mitogen-activated protein kinase 11 (Homo sapiens) (UniProt Q15759). The note with it: at 0.1 µM.
Mitogen-activated protein kinase 11 (Homo sapiens), sequence (Q15759 whole entry): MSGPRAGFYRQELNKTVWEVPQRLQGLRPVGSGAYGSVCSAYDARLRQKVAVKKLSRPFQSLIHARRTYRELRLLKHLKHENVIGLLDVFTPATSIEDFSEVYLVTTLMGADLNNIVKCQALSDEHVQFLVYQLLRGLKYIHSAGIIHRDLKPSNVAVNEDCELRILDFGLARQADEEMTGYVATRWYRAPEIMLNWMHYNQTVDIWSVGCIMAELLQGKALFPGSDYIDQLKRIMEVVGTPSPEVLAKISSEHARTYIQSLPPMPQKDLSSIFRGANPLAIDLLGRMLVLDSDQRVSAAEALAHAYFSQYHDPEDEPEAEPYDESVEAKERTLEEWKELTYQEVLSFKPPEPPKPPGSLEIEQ
The target is the same in assay [7]. The note with it: at 1 µM.
The target in assay [8] is T1, Mitogen-activated protein kinase 13 (Homo sapiens) (UniProt O15264).
T1 sequence (whole entry): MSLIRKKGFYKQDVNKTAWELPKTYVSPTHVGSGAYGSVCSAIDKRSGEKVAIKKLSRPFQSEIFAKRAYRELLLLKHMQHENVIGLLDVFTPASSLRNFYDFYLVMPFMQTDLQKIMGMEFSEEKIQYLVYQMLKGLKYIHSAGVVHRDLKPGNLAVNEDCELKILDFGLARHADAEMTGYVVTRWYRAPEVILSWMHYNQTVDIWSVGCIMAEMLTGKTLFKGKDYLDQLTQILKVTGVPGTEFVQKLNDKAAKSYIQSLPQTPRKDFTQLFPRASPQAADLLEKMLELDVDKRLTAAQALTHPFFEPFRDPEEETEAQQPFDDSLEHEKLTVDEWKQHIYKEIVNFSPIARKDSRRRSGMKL
The note with it: at 0.1 µM.

For assay [9], the target named is T1, Mitogen-activated protein kinase 13 (Homo sapiens). The note with it: at 1 µM.
Assay [10] deals with T2, Mitogen-activated protein kinase 12 (Homo sapiens) (UniProt P53778).
T2 sequence (whole entry): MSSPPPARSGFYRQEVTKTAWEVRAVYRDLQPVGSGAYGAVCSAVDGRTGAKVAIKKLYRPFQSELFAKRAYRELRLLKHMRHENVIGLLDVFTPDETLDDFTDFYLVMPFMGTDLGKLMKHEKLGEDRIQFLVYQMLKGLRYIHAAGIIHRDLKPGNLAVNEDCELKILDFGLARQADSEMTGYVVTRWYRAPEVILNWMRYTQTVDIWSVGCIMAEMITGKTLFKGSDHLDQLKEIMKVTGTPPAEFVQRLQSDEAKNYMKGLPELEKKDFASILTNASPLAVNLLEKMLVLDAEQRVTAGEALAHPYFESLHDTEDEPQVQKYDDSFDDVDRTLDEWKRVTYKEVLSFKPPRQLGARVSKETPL
To be noted: at 0.1 µM.

Assay [11] deals with T2, Mitogen-activated protein kinase 12 (Homo sapiens). The note with it: at 1 µM.
In assay [12] the target is SRSF protein kinase 1 (Homo sapiens) (UniProt Q96SB4). The note with it: at 0.1 µM.
SRSF protein kinase 1 (Homo sapiens), sequence (Q96SB4 whole entry): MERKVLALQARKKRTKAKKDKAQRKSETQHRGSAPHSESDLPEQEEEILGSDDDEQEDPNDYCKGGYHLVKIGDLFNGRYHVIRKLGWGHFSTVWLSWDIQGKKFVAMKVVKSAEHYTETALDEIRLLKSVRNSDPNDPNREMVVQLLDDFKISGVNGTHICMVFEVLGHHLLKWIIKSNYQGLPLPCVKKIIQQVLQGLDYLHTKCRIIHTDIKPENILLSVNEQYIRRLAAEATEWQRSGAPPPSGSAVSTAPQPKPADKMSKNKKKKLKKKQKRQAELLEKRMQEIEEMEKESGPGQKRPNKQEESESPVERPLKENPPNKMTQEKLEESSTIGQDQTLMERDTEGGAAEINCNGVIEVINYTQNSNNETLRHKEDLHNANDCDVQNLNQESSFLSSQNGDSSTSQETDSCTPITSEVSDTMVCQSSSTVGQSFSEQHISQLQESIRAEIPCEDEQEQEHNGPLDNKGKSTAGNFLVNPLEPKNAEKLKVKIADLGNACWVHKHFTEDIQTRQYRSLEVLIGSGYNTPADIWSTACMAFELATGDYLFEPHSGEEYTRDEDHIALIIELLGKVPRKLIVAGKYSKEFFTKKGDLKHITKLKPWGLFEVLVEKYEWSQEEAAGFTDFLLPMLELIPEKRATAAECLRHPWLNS
Assay [13] shares this target. The note with it: at 1 µM.
Assay [14] concerns the target Phosphatidylinositol 4,5-bisphosphate 3-kinase catalytic subunit alpha isoform (Homo sapiens) (UniProt P42336). The note with it: at 0.1 µM.
The target is the same in assay [15]. To be noted: at 1 µM.
For assay [16], the target named is T3, Phosphatidylinositol 4,5-bisphosphate 3-kinase catalytic subunit delta isoform (Homo sapiens) (UniProt O00329).
T3 sequence (whole entry): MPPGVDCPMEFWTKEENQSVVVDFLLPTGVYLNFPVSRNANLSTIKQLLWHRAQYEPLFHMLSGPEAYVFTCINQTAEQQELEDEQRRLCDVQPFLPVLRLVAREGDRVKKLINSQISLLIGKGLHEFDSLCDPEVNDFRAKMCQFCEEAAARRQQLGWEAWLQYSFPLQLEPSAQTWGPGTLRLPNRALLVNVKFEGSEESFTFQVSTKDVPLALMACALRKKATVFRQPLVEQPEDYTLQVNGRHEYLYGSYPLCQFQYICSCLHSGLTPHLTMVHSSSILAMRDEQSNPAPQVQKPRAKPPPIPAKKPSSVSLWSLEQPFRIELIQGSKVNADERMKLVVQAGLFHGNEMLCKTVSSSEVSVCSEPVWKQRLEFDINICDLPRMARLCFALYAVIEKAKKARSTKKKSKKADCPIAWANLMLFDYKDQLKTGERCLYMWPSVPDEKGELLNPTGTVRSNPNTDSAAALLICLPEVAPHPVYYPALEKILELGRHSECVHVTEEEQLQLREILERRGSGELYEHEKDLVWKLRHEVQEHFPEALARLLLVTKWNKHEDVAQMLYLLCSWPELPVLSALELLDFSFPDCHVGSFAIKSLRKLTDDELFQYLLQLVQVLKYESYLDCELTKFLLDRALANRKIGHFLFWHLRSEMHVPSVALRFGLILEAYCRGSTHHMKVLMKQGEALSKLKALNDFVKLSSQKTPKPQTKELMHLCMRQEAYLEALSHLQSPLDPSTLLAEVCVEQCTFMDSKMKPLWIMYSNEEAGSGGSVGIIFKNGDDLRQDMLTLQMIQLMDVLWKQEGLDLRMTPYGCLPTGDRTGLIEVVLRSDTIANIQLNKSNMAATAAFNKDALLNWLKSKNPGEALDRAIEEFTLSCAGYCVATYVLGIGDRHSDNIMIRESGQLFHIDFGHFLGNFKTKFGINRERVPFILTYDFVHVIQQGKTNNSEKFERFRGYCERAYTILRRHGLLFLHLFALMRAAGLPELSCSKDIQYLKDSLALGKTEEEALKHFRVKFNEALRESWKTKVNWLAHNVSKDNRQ
The note with it: at 0.1 µM.

For assay [17], the target named is T3, Phosphatidylinositol 4,5-bisphosphate 3-kinase catalytic subunit delta isoform (Homo sapiens). The note with it: at 1 µM.
For assay [18], the target named is Phosphatidylinositol 4-kinase beta (Homo sapiens) (UniProt Q9UBF8). To be noted: at 0.1 µM.
Phosphatidylinositol 4-kinase beta (Homo sapiens), sequence (Q9UBF8 2-816 limits assumed): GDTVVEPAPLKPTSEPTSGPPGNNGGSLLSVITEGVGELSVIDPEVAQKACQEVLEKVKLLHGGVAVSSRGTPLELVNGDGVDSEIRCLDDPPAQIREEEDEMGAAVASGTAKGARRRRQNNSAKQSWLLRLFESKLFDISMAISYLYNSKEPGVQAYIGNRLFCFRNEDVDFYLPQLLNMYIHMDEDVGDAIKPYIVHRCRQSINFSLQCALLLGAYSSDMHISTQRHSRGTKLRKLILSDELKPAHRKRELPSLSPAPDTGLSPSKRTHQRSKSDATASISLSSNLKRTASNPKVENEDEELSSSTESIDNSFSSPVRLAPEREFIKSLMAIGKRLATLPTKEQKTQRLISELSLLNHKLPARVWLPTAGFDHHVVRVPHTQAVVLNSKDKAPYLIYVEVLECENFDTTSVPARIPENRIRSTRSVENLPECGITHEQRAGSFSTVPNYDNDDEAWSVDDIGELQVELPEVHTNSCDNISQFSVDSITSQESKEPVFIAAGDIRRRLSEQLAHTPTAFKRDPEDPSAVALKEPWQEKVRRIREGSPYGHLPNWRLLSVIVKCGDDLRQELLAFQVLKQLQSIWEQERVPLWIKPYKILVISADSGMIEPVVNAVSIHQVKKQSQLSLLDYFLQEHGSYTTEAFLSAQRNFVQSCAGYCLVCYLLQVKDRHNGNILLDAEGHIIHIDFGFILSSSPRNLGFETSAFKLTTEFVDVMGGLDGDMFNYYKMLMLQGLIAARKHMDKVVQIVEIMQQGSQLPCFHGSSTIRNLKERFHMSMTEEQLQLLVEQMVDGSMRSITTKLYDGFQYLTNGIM
For assay [19] the target is unchanged. To be noted: at 1 µM.
Assay [20] has as its target Sphingosine kinase 1 (Homo sapiens) (UniProt Q9NYA1). The note with it: at 0.1 µM.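 Further: mean percent inhibition of SPHK1 activity, measured within the GSK PKIS screening panel.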

Phosphatidylinositol 4,5-bisphosphate 3-kinase catalytic subunit alpha isoform (Homo sapiens), sequence (P42336 whole entry, canonical isoform): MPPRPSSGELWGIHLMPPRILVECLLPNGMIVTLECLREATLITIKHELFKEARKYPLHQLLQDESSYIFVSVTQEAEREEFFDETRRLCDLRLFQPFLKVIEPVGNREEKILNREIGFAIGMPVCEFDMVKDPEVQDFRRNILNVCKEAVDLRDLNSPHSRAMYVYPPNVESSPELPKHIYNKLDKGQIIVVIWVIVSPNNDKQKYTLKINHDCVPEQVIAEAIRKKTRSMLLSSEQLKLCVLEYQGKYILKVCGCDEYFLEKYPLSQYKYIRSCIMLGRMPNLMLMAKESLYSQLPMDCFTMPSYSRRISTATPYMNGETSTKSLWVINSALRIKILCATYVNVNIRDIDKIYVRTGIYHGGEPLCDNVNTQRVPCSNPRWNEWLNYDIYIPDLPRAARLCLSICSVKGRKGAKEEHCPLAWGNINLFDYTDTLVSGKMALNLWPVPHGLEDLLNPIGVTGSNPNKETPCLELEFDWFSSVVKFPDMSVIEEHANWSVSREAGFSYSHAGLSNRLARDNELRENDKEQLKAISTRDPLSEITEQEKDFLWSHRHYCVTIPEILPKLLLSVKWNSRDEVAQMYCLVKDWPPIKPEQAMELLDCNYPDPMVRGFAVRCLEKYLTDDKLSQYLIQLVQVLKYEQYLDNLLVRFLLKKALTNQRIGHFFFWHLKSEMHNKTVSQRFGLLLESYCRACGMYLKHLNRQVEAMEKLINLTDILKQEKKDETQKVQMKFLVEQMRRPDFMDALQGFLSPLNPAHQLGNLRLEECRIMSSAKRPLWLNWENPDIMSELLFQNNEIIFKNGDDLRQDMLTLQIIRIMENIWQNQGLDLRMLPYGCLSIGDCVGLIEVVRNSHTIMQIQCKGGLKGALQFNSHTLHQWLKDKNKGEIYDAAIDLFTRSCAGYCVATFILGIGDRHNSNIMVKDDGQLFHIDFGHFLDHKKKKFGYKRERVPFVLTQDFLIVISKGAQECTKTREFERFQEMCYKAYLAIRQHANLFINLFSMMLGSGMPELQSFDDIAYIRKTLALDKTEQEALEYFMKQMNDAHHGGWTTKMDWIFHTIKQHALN
SRSF protein kinase 3 (Homo sapiens), sequence (Q9UPE1 whole entry): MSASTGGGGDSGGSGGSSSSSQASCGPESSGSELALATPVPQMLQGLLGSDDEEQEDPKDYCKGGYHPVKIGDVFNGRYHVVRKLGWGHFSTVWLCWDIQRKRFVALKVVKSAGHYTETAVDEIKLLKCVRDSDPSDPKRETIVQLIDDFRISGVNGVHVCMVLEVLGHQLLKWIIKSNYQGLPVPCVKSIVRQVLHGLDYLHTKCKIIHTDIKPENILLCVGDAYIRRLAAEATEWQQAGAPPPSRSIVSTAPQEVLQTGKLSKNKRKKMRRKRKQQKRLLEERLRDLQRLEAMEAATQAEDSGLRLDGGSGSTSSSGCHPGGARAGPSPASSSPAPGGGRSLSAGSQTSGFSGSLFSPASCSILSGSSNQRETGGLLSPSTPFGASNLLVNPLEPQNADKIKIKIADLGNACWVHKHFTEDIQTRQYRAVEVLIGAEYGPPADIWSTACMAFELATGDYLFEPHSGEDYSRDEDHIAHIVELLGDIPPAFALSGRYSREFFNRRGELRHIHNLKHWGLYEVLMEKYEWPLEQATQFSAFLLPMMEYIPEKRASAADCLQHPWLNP
Mitogen-activated protein kinase 3 (Homo sapiens), sequence (P27361 whole entry): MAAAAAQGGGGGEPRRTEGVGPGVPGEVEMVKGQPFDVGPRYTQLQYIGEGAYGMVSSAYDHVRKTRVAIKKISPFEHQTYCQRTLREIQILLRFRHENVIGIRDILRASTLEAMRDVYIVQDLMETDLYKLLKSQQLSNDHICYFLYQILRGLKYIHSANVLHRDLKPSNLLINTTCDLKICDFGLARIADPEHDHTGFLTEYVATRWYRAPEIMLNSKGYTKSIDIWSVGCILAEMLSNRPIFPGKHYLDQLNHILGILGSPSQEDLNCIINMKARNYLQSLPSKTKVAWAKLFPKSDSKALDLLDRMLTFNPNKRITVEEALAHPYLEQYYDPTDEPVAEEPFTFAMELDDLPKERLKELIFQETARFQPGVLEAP
Sphingosine kinase 1 (Homo sapiens), sequence (Q9NYA1 whole entry): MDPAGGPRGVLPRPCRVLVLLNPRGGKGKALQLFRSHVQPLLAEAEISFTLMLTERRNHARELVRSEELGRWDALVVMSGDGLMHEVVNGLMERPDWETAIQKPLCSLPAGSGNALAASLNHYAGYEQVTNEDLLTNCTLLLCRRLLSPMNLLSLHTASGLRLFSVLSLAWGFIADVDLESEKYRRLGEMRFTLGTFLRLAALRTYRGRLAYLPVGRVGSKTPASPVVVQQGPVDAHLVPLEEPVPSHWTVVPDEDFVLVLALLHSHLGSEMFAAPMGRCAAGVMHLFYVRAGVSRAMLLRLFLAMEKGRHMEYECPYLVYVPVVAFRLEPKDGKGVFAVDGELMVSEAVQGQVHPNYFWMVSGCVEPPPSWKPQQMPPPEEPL

For the molecule `Cc1cc(-c2ccccn2)cc(C)c1/C=C/c1cncc(-c2nn[nH]n2)c1`, the inhibition is 3.69% in assay [1]; -0.25% in [2]; -1.02% in assay [3]; 7.59% in assay [4]; 12.9% in [5]; 3.45% in assay [6]. The inhibition in assay [7] was 1.89%; in assay [8], 4.85%; in [9], 4.9%; in assay [10], 3.27%; in assay [11], 5.02%; in assay [12] it was -3.94%. The inhibition is -5.12% in assay [13]; 3.8% in assay [14]; 3.72% in assay [15]; 0.41% in [16]; -0.48% in [17]; -1.8% in assay [18]. Besides, the inhibition in assay [19] was determined as 0.81%; in assay [20] it was 0.97%.
Consider `Cc1ccc(O)cc1Nc1ccnc2ccc(S(C)(=O)=O)cc12`, for which the inhibition was 2.62% in [1]; -1.95% in assay [2]; -1.35% in [3]; 14% in assay [4]; 58.8% in [5]; 9% in assay [6]. Further, the inhibition in assay [7] was 34.2%; in assay [8] it was 2.61%; in assay [9], 6.26%; in assay [10] it was 0.62%; in [11], 3.79%; in assay [12], -0.84%. Also, the inhibition in assay [13] was 2.51%; in [14], 9.67%; in [15], 39.6%; in assay [16] it was 10.9%; in assay [17], 50.7%; in [18], -3.87%. Further, the inhibition in assay [19] is 1.39%; in [20], 1.12%.
With `O=C(Nc1ccc(Oc2ccc3[nH]c(NC(=O)c4ccco4)nc3c2)cc1)Nc1cc(C(F)(F)F)ccc1F`, the inhibition turned out to be 2.24% in assay [1]; 2.34% in [2]; 39.6% in assay [3]; 4.66% in assay [4]; 39.4% in assay [5]; 4.14% in assay [6]. For the same molecule, the inhibition in assay [7] is 31.7%; in assay [8] it was 1.18%; in assay [9] it was 1.53%; in assay [10], -4.43%; in [11], 3.11%; in assay [12], -0.3%. The inhibition is 5.87% in assay [13]; -0.31% in assay [14]; 0.01% in assay [15]; 0.36% in [16]; 2.96% in assay [17]; 1.45% in assay [18]. The values for the inhibition in assay [19] and in assay [20] were 1.53% and 0.3%, respectively.
Regarding `COc1cc2ncnc(Nc3ccc(C)c(O)c3)c2cc1OC`, the inhibition in [1] was 7.04%; in assay [2] it was -1.99%; in assay [3], 0.42%; in assay [4] it was 5.71%; in assay [5], 22.1%; in assay [6] it was 6.38%. Also, the inhibition is 17.4% in [7]; -2.57% in [8]; 6.31% in [9]; 2.43% in assay [10]; 4.08% in assay [11]; -1.2% in [12]. Moreover, the inhibition is -0.28% in [13]; 4.07% in [14]; 7.27% in assay [15]; 1.27% in assay [16]; 4.88% in assay [17]; -1.03% in assay [18]. In addition, the inhibition in assay [19] is -0.17%; in assay [20], 4.48%.
Regarding `CC(C)c1ccc2c(c1)NC(=O)/C2=N/Nc1ccc(S(N)(=O)=O)cc1`, the inhibition in [1] is -0.93%; in assay [2] it was -0.91%; in assay [3], -3.87%; in assay [4] it was 0.75%; in assay [5], -0.04%; in assay [6] it was -1.84%. For the same molecule, the inhibition in assay [7] was 3.37%; in assay [8] it was -0.12%; in assay [9], -0.88%; in [10] it was 0.48%; in assay [11], 0.63%; in [12], -0.89%. Moreover, the inhibition in assay [13] is -0.94%; in assay [14], 0.32%; in [15], 1.8%; in [16], 0.64%; in [17] it was 0.71%; in assay [18] it was 0.05%. For the same molecule, the inhibition in assay [19] is 0.24%; in [20] it was 0%.
As for `CN1CCN(C(=O)c2ccc(NC(=O)Nc3ccc(N(C)c4ccnc(Nc5ccc(CS(C)(=O)=O)cc5)n4)cc3)cc2)CC1`, the inhibition was 4.83% in assay [1]; -0.32% in assay [2]; -1.14% in assay [3]; 3.65% in assay [4]; 4.32% in [5]; 3.2% in assay [6]. In addition, the inhibition in assay [7] is 3.23%; in assay [8], 1.15%; in [9] it was 1.91%; in assay [10], 1.54%; in assay [11] it was 2.72%; in assay [12] it was -1.98%. Besides, the inhibition was -1.99% in [13]; 3.38% in assay [14]; 2.56% in assay [15]; 1.78% in assay [16]; 4.04% in assay [17]; 0.19% in [18]. The results for the inhibition in [19] and in assay [20] were 1.27% and 0%, respectively.
